SMILES strings stand for the structures. Calls of active or inactive are those of the source. Unless noted, how the calls were made is not given here.

The test system of experiment [1] is XIP peptide (Xip251-270) binding. Kind of experiment: XIP fragment 251-270 binding compounds – biochemical, small-molecule microarray, fluorescence 635/667 nm, 0.1 µg/mL protein, primary screen (AID 1182). As to conditions: fluorescent protein binding, 635 nm, higher = more signal, called active from +8 up or from −8 down.
The test system of the next experiment is XIP peptide (Xip251-270). Kind of experiment: compounds binding XIP fragment 251-270 – biochemical, small-molecule microarray, fluorescence 635/667 nm, 0.5 µg/mL protein, primary screen (AID 1183). Particulars: fluorescence 635 nm, higher = more signal.
Experiment [2] in a line: blood-stage malaria parasite viability loss – strain 3D7, DAPI fluorescence, 100 nL, primary screen (AID 1184).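 Further: parasites grown inside human red blood cells in medium with human serum.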 As to conditions: P. falciparum 3D7 growth, 3 d, higher = more signal.
Experiment [3] has as its target Homeobox protein Hox-A13 (Mus musculus) (UniProt Q62424). Kind of experiment: disruptors of Hoxa13 oligonucleotide interaction – biochemical, fluorescence polarization, labeled oligonucleotide, primary screen (AID 1185). As to conditions: Hoxa13:DNA binding, 15 min, higher = more signal, called active from +8 up or from −8 down. On the technique in general: In fluorescence polarisation assays a small probe gives low polarisation when free and higher when bound to something large.

Experiment [4] can be described thus: blockers of DNA damage checkpoint Chk1 activation – imaging, HeLa, hydroxyurea, phospho-Chk1 antibody, percent positive cells, primary screen (AID 1186). Particulars: hydroxyurea-induced phospho-Chk1 immunofluorescence imaging, higher = more signal.
The nature of experiment [5]: blockers of DNA damage checkpoint Chk1 activation – imaging, HeLa, hydroxyurea, phospho-Chk1 nuclear intensity, primary screen (AID 1187). Particulars: hydroxyurea-induced phospho-Chk1 immunofluorescence imaging, higher = more signal.

Homeobox protein Hox-A13 (Mus musculus), sequence (Q62424 whole entry, looked up): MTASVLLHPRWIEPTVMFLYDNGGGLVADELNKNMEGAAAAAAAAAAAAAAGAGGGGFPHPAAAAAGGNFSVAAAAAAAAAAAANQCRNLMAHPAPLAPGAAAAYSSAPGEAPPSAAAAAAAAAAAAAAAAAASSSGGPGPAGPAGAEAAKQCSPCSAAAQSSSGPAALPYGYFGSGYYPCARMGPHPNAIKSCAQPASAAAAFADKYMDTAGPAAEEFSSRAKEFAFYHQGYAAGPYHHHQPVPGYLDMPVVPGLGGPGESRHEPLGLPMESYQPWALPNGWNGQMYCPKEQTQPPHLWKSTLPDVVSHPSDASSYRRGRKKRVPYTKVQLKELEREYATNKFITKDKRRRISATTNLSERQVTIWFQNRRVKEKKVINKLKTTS

`CCCC[C@H]1OB(O)C[C@H]2C1=C(COC)Cn1c(=O)n(-c3ccccc3)c(=O)n12`: the composite z-score in experiment [1] is 0.81 (inactive); with XIP peptide (Xip251-270), -0.305. In addition, the z-score in experiment [2] is -1.29; in experiment [3], -2.41 (inactive); in experiment [4] it was -0.503 (inactive); in experiment [5] it was -0.639 (inactive).

As for `CC(C)C(=C=CC[C@@H](O)c1ccc(OCCO)cc1)C[C@@H](O)COCc1ccccc1`, the composite z-score was 0.372 (inactive) in experiment [1] and 0.195 with XIP peptide (Xip251-270). In addition, the z-score is -2.45 in experiment [2], -3.75 (inactive) in experiment [3], -1.27 (inactive) in experiment [4] and -0.437 (inactive) in experiment [5].

`CCCC[C@H]1OB(O)C[C@H]2C1=C(COC)C[C@H]1C(=O)N(C)C(=O)[C@H]12`: the composite z-score in experiment [1] is -0.267 (inactive); with XIP peptide (Xip251-270), -0.0711. Also, the z-score in experiment [2] was 1.5; in experiment [3], -9 (active); in experiment [4] it was 0.534 (inactive); in experiment [5], 0.312 (inactive).

Turning to `Cc1ccc(S[C@]2(C(=O)NCCCN(C)C)CC(=O)N(Cc3ccccc3C(F)(F)F)[C@@H]2c2ccc(CO)cc2)cc1`, the figures for the composite z-score (in experiment [1]; in the experiment with XIP peptide (Xip251-270)) were 0.0209 (inactive) and -0.328, respectively. The z-score in experiment [2] is -1.02; in experiment [3] it was -1.25 (inactive); in experiment [4], -0.0292 (inactive); in experiment [5], 0.135 (inactive).

In the case of `COc1ccc(CCNC(=O)[C@@]2(Sc3ccc(C)cc3)CC(=O)N(C(C)C)[C@@H]2c2ccc(CO)cc2I)cc1`, the composite z-score is 0.427 (inactive) in experiment [1] and 0.368 in the experiment on XIP peptide (Xip251-270). The z-score was -1.01 in experiment [2], -2.89 (inactive) in experiment [3], 0.332 (inactive) in experiment [4] and 0.404 (inactive) in experiment [5].

In the case of `O=C1N[C@@H](Cc2ccccc2)C(=O)N2[C@@H]1C[C@@H](C(=O)O)[C@H]2c1cccc(OCCO)c1`, the composite z-score in experiment [1] is 0.779 (inactive); in the experiment on XIP peptide (Xip251-270) it was 0.465. Further, the z-score in experiment [2] was 0.193; in experiment [3], -3.04 (inactive); in experiment [4] it was -0.22 (inactive); in experiment [5] it was 0.101 (inactive).

For `CN(C)C(=O)[C@]1(Cc2ccccc2N=[N+]=[N-])N=C(c2ccc(OCCCO)cc2)O[C@@H]1c1ccccc1N=[N+]=[N-]`, the composite z-score in experiment [1] is 1.31 (inactive); with XIP peptide (Xip251-270), 0.799. The z-score in experiment [2] was -2.22; in experiment [3], -3.63 (inactive); in experiment [4], -1.13 (inactive); in experiment [5], -1.55 (inactive).

With `COC(=O)C(CC#Cc1ccc2c(c1)[C@]1(C(=O)N2)[C@H](C(=O)Nc2nc3ccccc3s2)[C@H]2C(=O)O[C@H](c3ccccc3)[C@H](c3ccccc3)N2[C@@H]1c1ccccc1OCCO)C(=O)OC`, the composite z-score in experiment [1] is 1.5 (inactive); with XIP peptide (Xip251-270) it was 0.815. In addition, the z-score in experiment [2] was -2.02; in experiment [3], 2.38 (inactive); in experiment [4], 0.0018 (inactive); in experiment [5], 0.304 (inactive).

With `CCOC(=O)[C@H]1C/C=C/C[C@H](C(=O)OCC)C(=O)O[C@H]2[C@@H](OC)O[C@H](CO)[C@@H](OC(=O)c3c(OC)cccc3OC)[C@@H]2OC1=O`, the composite z-score in experiment [1] was 0.676 (inactive); in the experiment on XIP peptide (Xip251-270), 0.709. Further, the z-score was 0.754 in experiment [2], -3 (inactive) in experiment [3], -0.0052 (inactive) in experiment [4] and -0.142 (inactive) in experiment [5].

Consider `C=CCOC(=O)[C@@H]1[C@H]2C(=O)O[C@H](c3ccccc3)[C@H](c3ccccc3)N2[C@H](c2ccc(OCCOC(=O)[C@@H]3C[C@@H]4C(=O)NCC(=O)N4[C@@H]3c3ccc(O)cc3)cc2)[C@@]12C(=O)Nc1ccc(I)cc12`, for which the composite z-score in experiment [1] is 0.549 (inactive); in the experiment with XIP peptide (Xip251-270), 0.849. For the same compound, the z-score in experiment [2] was -1.77; in experiment [3] it was -0.29 (inactive); in experiment [4] it was 0.273 (inactive); in experiment [5], 0.702 (inactive).

Turning to `Cc1ccc(S[C@]2(C(=O)NC3CC3)CC(=O)N(Cc3ccccc3)[C@@H]2c2ccc(CO)cc2I)cc1`, the composite z-score was 0.135 (inactive) in experiment [1] and 0.387 in the experiment on XIP peptide (Xip251-270). In addition, the z-score in experiment [2] is -0.0873; in experiment [3], -2.79 (inactive); in experiment [4], 0.327 (inactive); in experiment [5] it was 0.794 (inactive).

Consider `C=C(C(=O)CC[C@@H](OC(=O)c1cccnc1)c1ccccc1OCCO)C(C)C`, for which the composite z-score in experiment [1] is 0.79 (inactive); in the experiment with XIP peptide (Xip251-270), 0.209. The z-score is -2.27 in experiment [2], -3.56 (inactive) in experiment [3], 0.434 (inactive) in experiment [4] and 0.993 (inactive) in experiment [5].

For the compound `COCC(=C=CC[C@@H](O)c1cccc(OCCO)c1)C[C@@H](O)c1ccccn1`, the composite z-score was 1.36 (inactive) in experiment [1] and 0.141 in the experiment with XIP peptide (Xip251-270). For the same compound, the z-score in experiment [2] is -1.2; in experiment [3], -4.8 (inactive); in experiment [4], -1.08 (inactive); in experiment [5] it was -0.725 (inactive).

As to `[N-]=[N+]=NCc1ccccc1C[C@]1(C(N)=O)COC(c2ccc(OCCCO)cc2)=N1`, the composite z-score in experiment [1] was 0.154 (inactive); in the experiment with XIP peptide (Xip251-270) it was 0.817. For the same compound, the z-score was -0.486 in experiment [2], -4.67 (inactive) in experiment [3], -0.913 (inactive) in experiment [4] and -0.959 (inactive) in experiment [5].

For `CCN(CC)c1ccc(N2CC=CC34O[C@@H]5C=CCCOC(=O)C5[C@H]3C(=O)N(CCCCCCO)[C@@H]4C2=O)cc1` (stereo partly specified), the composite z-score in experiment [1] is 0.0059 (inactive); with XIP peptide (Xip251-270), 0.375. In addition, the z-score in experiment [2] was -0.459; in experiment [3], -5.73 (inactive); in experiment [4], -0.43 (inactive); in experiment [5] it was 0.419 (inactive).

As for `COCCOC(=O)N1C(=O)[C@@]2(c3cc(C#CCCO)ccc31)[C@H](C(=O)N1CCCCCCC1)[C@H]1C(=O)O[C@H](c3ccccc3)[C@H](c3ccccc3)N1[C@@H]2c1ccc(OCCO)cc1`, the composite z-score in experiment [1] was 1.29 (inactive); with XIP peptide (Xip251-270), 0.666. Also, the z-score in experiment [2] was -1.5; in experiment [3], -11 (active); in experiment [4] it was -0.201 (inactive); in experiment [5], 0.0919 (inactive).

For the origin of these results see PubChem BioAssay.
